Eight molecules from PubChem BioAssay (NCI) can be followed below.

Holding throughout (experiment): NCI-60 one-dose screen, 48 h (100 = growth as untreated, 0 = no growth, -100 = all killed)
One assay has as its system DU-145 prostate. The note with it: 10 µM unless noted.
The subject of another assay is K-562 leukemia. Conditions: 10 µM unless noted.
Another assay has as its system MALME-3M melanoma. Conditions: 10 µM unless noted.
In another assay the test system is MDA-MB-231 breast. The note with it: 10 µM unless noted.
The next assay relates to RXF 393 renal. The note with it: 10 µM unless noted.
For a further assay, the system named is SF-268 CNS. Conditions: 10 µM unless noted.
The test system of a further assay is SF-295 CNS. Conditions: 10 µM unless noted.
The subject of a further assay is SF-539 CNS. Conditions: 10 µM unless noted.
The subject of a further assay is UACC-257 melanoma. The note with it: 10 µM unless noted.
The subject of another assay is M14 melanoma. Conditions: 10 µM unless noted.
In another assay the test system is HCT-15 colon. The note with it: 10 µM unless noted.
In another assay the test system is HT29 colon. Conditions: 10 µM unless noted.
The test system of a further assay is SNB-75 CNS. Conditions: 10 µM unless noted.
Another assay relates to U251 CNS. The note with it: 10 µM unless noted.
Another assay has as its system PC-3 prostate. Conditions: 10 µM unless noted.
Another assay has as its system SK-MEL-5 melanoma. The note with it: 10 µM unless noted.
A further assay deals with UACC-62 melanoma. The note with it: 10 µM unless noted.
The subject of a further assay is SK-MEL-28 melanoma. The note with it: 10 µM unless noted.
A further assay relates to SNB-19 CNS. The note with it: 10 µM unless noted.
For a further assay, the system named is LOX IMVI melanoma. Conditions: 10 µM.

The panel holds about 83,000 compounds, 20% with a hit somewhere; the sample as a whole holds those more often.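 How to read the values: 0–100, growth inhibition (40 = 60% inhibited); 0, no net growth; -100 to 0, cell death (-40 = 40% of starting cells died; -100 = all dead).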 A number with no mark means an inactive call. The source made the active and inactive calls. Rule for the calls: active = growth percent below 10; inactive = the rest.

On to `Cc1sc(C(NC(=O)OCCn2c([N+](=O)[O-])cnc2C)C(F)(F)Cl)nc1-c1ccc(OC(F)(F)F)cc1` (configuration not stated), for which the growth in the assay on DU-145 prostate was -70.4% (active); in the assay on K-562 leukemia, 0.935% (active); in the assay with MALME-3M melanoma, -75% (active); with MDA-MB-231 breast it was -94.8% (active); with RXF 393 renal, -88.6% (active); in the assay with SF-268 CNS, -38.6% (active). Besides, the growth in the assay with SF-295 CNS is -98.8% (active); with SF-539 CNS, -92.4% (active); with UACC-257 melanoma it was -73% (active); in the assay with M14 melanoma, -67.5% (active); in the assay on HCT-15 colon it was -92.5% (active); with HT29 colon, -83.4% (active). Also, the growth in the assay with SNB-75 CNS was -32.9% (active); in the assay on U251 CNS, -85.7% (active); with PC-3 prostate, -65.1% (active); in the assay on SK-MEL-5 melanoma, -99.5% (active); with UACC-62 melanoma, -96.1% (active); in the assay on SK-MEL-28 melanoma, -92.2% (active).

With `CC1(c2cc3cc(Cl)ccc3oc2=O)NC(=O)c2c(/C=C/C(=O)OC3CC4CCC3(C)C4(C)C)cccc2N1` (configuration not stated), the growth in the assay on DU-145 prostate is 71.2%; in the assay with K-562 leukemia, 21.6%; in the assay with MALME-3M melanoma, 84.6%; in the assay with MDA-MB-231 breast it was 75.1%; in the assay with RXF 393 renal, 52%; in the assay with SF-268 CNS it was 78.5%. In addition, the growth in the assay with SF-295 CNS is 46.1%; in the assay with SF-539 CNS, 87.2%; with UACC-257 melanoma, 57.2%; with M14 melanoma, 69.6%; in the assay on HCT-15 colon, 66.4%; in the assay on HT29 colon, 60.9%. Besides, the growth in the assay on SNB-19 CNS is 52.9%; with U251 CNS, 52.5%; in the assay on PC-3 prostate, 25.7%; in the assay with SK-MEL-5 melanoma it was 61.2%; in the assay on UACC-62 melanoma it was 62.6%; in the assay on LOX IMVI melanoma it was 78.9%. In the assay on SK-MEL-28 melanoma, the growth was 75.4%.

In the case of `O=C(/C=C/Nc1ccc(Cl)cc1)c1ccc2c(c1)Nc1ccccc1S2`, the growth in the assay on DU-145 prostate was 33.5%; in the assay with K-562 leukemia, 49.2%; in the assay with MALME-3M melanoma, 50.7%; with MDA-MB-231 breast it was 26.8%; with RXF 393 renal, 14.5%; in the assay with SF-268 CNS it was 42.3%. The growth with SF-295 CNS is 23.4%; in the assay on SF-539 CNS it was 8% (active); in the assay with UACC-257 melanoma it was 74.5%; with M14 melanoma, 49.5%; in the assay on HCT-15 colon, 67.1%; in the assay on HT29 colon, 28.7%. In addition, the growth in the assay with SNB-75 CNS is -24.4% (active); in the assay on U251 CNS, 31.5%; with PC-3 prostate, 29.8%; in the assay with SK-MEL-5 melanoma, 71.3%; in the assay with UACC-62 melanoma, 32%; with SK-MEL-28 melanoma it was 65.9%.

As to `COc1ccc(-c2nc3ccc(C(=O)NN4C(=O)c5ccc([N+](=O)[O-])cc5C4=O)cc3[nH]2)cc1`, the growth in the assay with DU-145 prostate is 109%; in the assay with K-562 leukemia it was 102%; with MALME-3M melanoma, 87.9%; with MDA-MB-231 breast it was 90.1%; with RXF 393 renal, 68.4%; in the assay on SF-268 CNS it was 105%. The growth is 88.2% in the assay with SF-295 CNS; 91.1% in the assay with SF-539 CNS; 94.2% with UACC-257 melanoma; 93.7% with M14 melanoma; 95.9% with HCT-15 colon; 87.1% with HT29 colon. The growth in the assay on SNB-75 CNS was 83.3%; in the assay with U251 CNS, 97%; in the assay on PC-3 prostate it was 90.5%; in the assay with SK-MEL-5 melanoma, 83.1%; in the assay with UACC-62 melanoma it was 80.2%; in the assay on SK-MEL-28 melanoma, 95.6%.

Take `O=c1[nH]c2ccccc2cc1CSc1nccc(-c2ccc3ccccc3c2)n1`: the growth was 81% with DU-145 prostate; 10.1% in the assay on K-562 leukemia; 86.3% in the assay on MALME-3M melanoma; 58.2% in the assay on MDA-MB-231 breast; 59.1% in the assay with RXF 393 renal; 85.4% in the assay with SF-268 CNS. Further, the growth with SF-295 CNS is 70.8%; with SF-539 CNS, 71.2%; with UACC-257 melanoma, 99.3%; in the assay with M14 melanoma, 56.1%; with HCT-15 colon, 29%; in the assay on HT29 colon, 44.3%. In addition, the growth was 86.6% with SNB-75 CNS; 65.2% in the assay with U251 CNS; 50% with PC-3 prostate; 57.2% with SK-MEL-5 melanoma; 67.1% in the assay on LOX IMVI melanoma; 86.3% in the assay with SK-MEL-28 melanoma.

Take `CC12CC[C@@H]3[C@]4(C)COC(c5cn[nH]c5-c5ccc(Br)cc5)O[C@@H]4CC[C@@]3(C)[C@@H]1CC(C1=CCOC1=O)O2` (some centres not stated): the growth with DU-145 prostate was 69.5%; with K-562 leukemia it was 19.4%; with MALME-3M melanoma it was 70.2%; in the assay with MDA-MB-231 breast, 66%; in the assay with RXF 393 renal, 37%; with SF-268 CNS, 50.1%. Besides, the growth with SF-295 CNS was 48.7%; in the assay on SF-539 CNS, 69.9%; in the assay with UACC-257 melanoma it was 55.2%; in the assay on M14 melanoma, 38.8%; in the assay on HCT-15 colon it was 42.2%; in the assay with HT29 colon it was 47.6%. For the same molecule, the growth is 59.4% with SNB-19 CNS; 53% with U251 CNS; 24.2% in the assay with PC-3 prostate; 32.4% with SK-MEL-5 melanoma; 41.5% in the assay on UACC-62 melanoma; 22.1% in the assay on LOX IMVI melanoma. The growth with SK-MEL-28 melanoma was 47.1%.

Take `CC1(C)CC[C@]2(C(=O)Nc3ccc(F)cc3)CC[C@]3(C)C(=CCC4[C@@]5(C)C[C@@H](O)[C@H](O)[C@@](C)(CO)C5CC[C@]43C)C2C1` (some centres not stated): the growth is 59.7% in the assay on DU-145 prostate; 18% in the assay on K-562 leukemia; 60.7% with MALME-3M melanoma; 27.8% in the assay on MDA-MB-231 breast; -6.8% (active) with RXF 393 renal; 52.6% with SF-268 CNS. The growth in the assay with SF-295 CNS was 26.1%; in the assay with SF-539 CNS, 49.7%; with UACC-257 melanoma, 27.7%; in the assay with M14 melanoma, 46.6%; in the assay with HCT-15 colon, 24.1%; in the assay on HT29 colon, 5.61% (active). The growth was 81.7% in the assay on SNB-75 CNS; 38.3% in the assay with U251 CNS; 11.2% in the assay with PC-3 prostate; -47.6% (active) in the assay with SK-MEL-5 melanoma; 35% in the assay on UACC-62 melanoma; 52.9% in the assay with SK-MEL-28 melanoma.

On to `CCCCCCCCc1ccc(C(=O)Nc2cccc(P(=O)(O)O)c2)cc1`, for which the growth was 107% with DU-145 prostate; 97.6% in the assay on K-562 leukemia; 106% in the assay on MALME-3M melanoma; 116% in the assay with MDA-MB-231 breast; 129% in the assay on RXF 393 renal; 107% with SF-268 CNS. Moreover, the growth with SF-295 CNS was 96.5%; in the assay with SF-539 CNS, 97.4%; with UACC-257 melanoma, 97.1%; with M14 melanoma, 96.2%; in the assay on HCT-15 colon it was 100%; in the assay on HT29 colon it was 114%. Moreover, the growth with SNB-75 CNS was 99.9%; in the assay with U251 CNS, 108%; in the assay with PC-3 prostate it was 92.9%; in the assay on SK-MEL-5 melanoma it was 97.7%; in the assay with UACC-62 melanoma it was 91.8%; in the assay with LOX IMVI melanoma it was 103%. For the same molecule, the growth in the assay on SK-MEL-28 melanoma is 107%.
